Laboratory results reported in PubChem BioAssay (NCI).
Several values for one entry are separate records, joined by “and”; a condition that tells them apart may be missing. Equal values may be shown once. About 83,000 compounds went through this panel and 20% of them were active in at least one assay; those are over-represented in the sample as a whole.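 Interpretation: 100, growth as untreated; towards 0, rising growth inhibition; 0, no net growth; 0 to -100, cell death. Compounds scoring below 10 were considered active.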 Activity calls are given as the source filed them.

Legend:
Test in all cases: NCI-60 one-dose screen, 48 h (100 = growth as untreated, 0 = no growth, -100 = all killed)
Conditions in all cases: 10 µM unless noted
SR leukemia = tested on: SR leukemia
RPMI-8226 leukemia = tested on: RPMI-8226 leukemia
OVCAR-8 ovarian = tested on: OVCAR-8 ovarian
OVCAR-5 ovarian = tested on: OVCAR-5 ovarian
OVCAR-4 ovarian = tested on: OVCAR-4 ovarian
OVCAR-3 ovarian = tested on: OVCAR-3 ovarian
HS 578T breast = tested on: HS 578T breast
NCI/ADR-RES ovarian = tested on: NCI/ADR-RES ovarian
T-47D breast = tested on: T-47D breast
BT-549 breast = tested on: BT-549 breast
MDA-MB-435 melanoma = tested on: MDA-MB-435 melanoma
SW-620 colon = tested on: SW-620 colon
MCF7 breast = tested on: MCF7 breast
HCT-116 colon = tested on: HCT-116 colon
HCC-2998 colon = tested on: HCC-2998 colon
KM12 colon = tested on: KM12 colon
IGROV1 ovarian = tested on: IGROV1 ovarian

Measured: growth

CC(NC(=O)CCl)c1ccccc1 (centres undefined)
inactive: SR leukemia 99.2% | RPMI-8226 leukemia 107% | OVCAR-8 ovarian 105% | OVCAR-5 ovarian 109% | OVCAR-4 ovarian 98.7% | OVCAR-3 ovarian 102% | HS 578T breast 92.5% | NCI/ADR-RES ovarian 104% | T-47D breast 103% | BT-549 breast 95.3% | MDA-MB-435 melanoma 99.7% | SW-620 colon 96.4% | MCF7 breast 94% | HCT-116 colon 97.6% | HCC-2998 colon 106% | KM12 colon 105%

CC1=CC(=O)C=CC1=Nc1ccc(N(C)C)cc1
69.1% (inactive) and -24.8% (active): T-47D breast
59.4% (inactive) and 6.47% (active): MDA-MB-435 melanoma
84.3% (inactive) and 2.64% (active): HCT-116 colon
89.9% (inactive) and 6.86% (active): MCF7 breast
66.5% (inactive) and -4.07% (active): RPMI-8226 leukemia
69.4% (inactive) and -93.6% (active): OVCAR-3 ovarian
inactive: SR leukemia 29.3% | OVCAR-8 ovarian 85.7% and 52% | OVCAR-5 ovarian 140% and 83.9% | OVCAR-4 ovarian 44.9% and 21.1% | IGROV1 ovarian 88.5% and 49.4% | HS 578T breast 109% | NCI/ADR-RES ovarian 78.1% and 37.9% | BT-549 breast 79% and 27.8% | HCC-2998 colon 98.4% and 59.1% | KM12 colon 83.4% and 25.2%

C(#CCN1CCOCC1)CCCN1CCOCC1
inactive: SR leukemia 124% and 109% | RPMI-8226 leukemia 112% | OVCAR-8 ovarian 105% and 106% | OVCAR-5 ovarian 102% and 82.7% | OVCAR-4 ovarian 102% | IGROV1 ovarian 116% and 106% | OVCAR-3 ovarian 116% and 111% | HS 578T breast 112% and 114% | NCI/ADR-RES ovarian 105% and 104% | T-47D breast 105% and 101% | BT-549 breast 99.5% and 53.3% | MDA-MB-435 melanoma 102% and 101% | SW-620 colon 109% and 106% | MCF7 breast 91.9% and 99.5% | HCT-116 colon 105% and 107% | HCC-2998 colon 99.6% and 98.9% | KM12 colon 105% and 106%
